Source: PubChem BioAssay (NCI)
The panel holds about 79,000 compounds, 15% with a hit somewhere; the sample as a whole holds those more often. Active and inactive are the calls of the source. No stated cut-off is given here; in the data, active means growth inhibition above about 70%; inactive means the rest.

Assays:
[1] = NCI Yeast Anticancer Drug Screen. Data for the mec2-1 strain (AID 157); conditions: S. cerevisiae mec2-1 strain, active compounds read high
In short: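 Test agents were screened against the mec2-1 yeast strain, with defined DNA repair or cell cycle alteration. Growth was scored as inhibition against vehicle-only controls.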

[2] = NCI Yeast Anticancer Drug Screen. Data for the rad14 strain (AID 159);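 further: 0% = growth of vehicle-treated control cultures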; conditions: S. cerevisiae rad14 strain growth inhibition, active compounds read high
In short: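 Inhibition of growth is reported for a repair-deficient yeast mutant following compound treatment, calculated relative to cultures that received vehicle.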

[3] = NCI Yeast Anticancer Drug Screen. Data for the sgs1 mgt1 strain (AID 161);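 further: 0% = growth of cultures given vehicle only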; conditions: S. cerevisiae sgs1 mgt1 strain, active compounds read high
In short: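 Genetically altered yeast, compound exposure, growth inhibition relative to vehicle.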

[4] = NCI Yeast Anticancer Drug Screen. Data for the CLN2oe strain (AID 163);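 further: 0% = growth of vehicle-only control cultures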; conditions: S. cerevisiae CLN2oe strain, active compounds read high
In short: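 Here, growth inhibition in a cell-cycle-altered yeast strain after compound exposure was quantified against vehicle control growth.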

[5] = NCI Yeast Anticancer Drug Screen. Data for the cln2 rad14 strain (AID 165);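 further: 0% = growth equal to vehicle treated cultures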; conditions: S. cerevisiae cln2 rad14 strain, active compounds read high
In short: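 Growth of compound-exposed yeast (cln2 rad14 genotype) measured and expressed as inhibition relative to vehicle.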

[6] = NCI Yeast Anticancer Drug Screen. Data for the bub3 strain (AID 167); conditions: S. cerevisiae bub3 mutant strain, active compounds read high
In short: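 Mutant yeast screening strain plus compound; vehicle-treated cultures serve as the 0% inhibition reference.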

[7] = NCI Yeast Anticancer Drug Screen. Data for the wt2 strain (AID 169); conditions: S. cerevisiae wt2 strain growth inhibition, active compounds read high
In short: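 Genetically defined yeast strains from a DNA-repair/cell-cycle panel were used. Compound-exposed yeast growth was measured, and the inhibition was calculated relative to vehicle treatment.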

[8] = NCI Yeast Anticancer Drug Screen. Data for the mlh1 strain (AID 171);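 further: 0% = growth of vehicle-treated control cultures of the same strain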; conditions: S. cerevisiae mlh1 strain growth inhibition, active compounds read high
In short: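 Here the genetically defined yeast mutant is grown with each compound, and the extent to which its growth falls below that of vehicle-exposed cells is reported.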

[9] = NCI Yeast Anticancer Drug Screen. Data for the sgs1 strain (AID 173);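 further: 0% = growth of vehicle-only control cultures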; conditions: S. cerevisiae sgs1 mutant, active compounds read high
In short: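 Relative growth inhibition, referenced to vehicle, was determined in a yeast strain with a defined alteration affecting DNA damage repair or cell cycle control after compound exposure.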

[10] = NCI Yeast Anticancer Drug Screen. Data for the mlh1 rad18 strain (AID 175); conditions: S. cerevisiae mlh1 rad18 strain growth inhibition, active compounds read high
In short: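 In this whole-cell yeast screen, a strain with altered DNA damage repair is challenged with compound, and its growth is measured against matched vehicle-treated controls.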

[11] = NCI Yeast Anticancer Drug Screen. Data for the rad18 strain (AID 177); conditions: S. cerevisiae rad18 mutant growth inhibition, active compounds read high
In short: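 Screen uses a yeast strain with a defined lesion in DNA damage repair; compound effect is read as loss of growth compared to untreated vehicle cultures.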

[12] = NCI Yeast Anticancer Drug Screen. Data for the rad52 strain (AID 147);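 further: 0% = growth of vehicle-treated control cultures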; conditions: S. cerevisiae rad52 mutant growth inhibition, active compounds read high
In short: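 Measured: yeast growth inhibition. System: strain with a defined DNA damage repair alteration. Reference: vehicle-treated control cultures.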

[13] = NCI Yeast Anticancer Drug Screen. Data for the wt1 strain (AID 149);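 further: 0% = growth of vehicle-treated wt1 cultures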; conditions: S. cerevisiae wt1 strain (SPY 50644) growth inhibition, active compounds read high
In short: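 Each compound is tested on wt1 yeast and the loss of growth versus vehicle gives the inhibition value.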

[14] = NCI Yeast Anticancer Drug Screen. Data for the rad50EPP+ strain (AID 151);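 further: 0% = growth of vehicle-treated control cultures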; conditions: S. cerevisiae rad50 mutant strain, active compounds read high
In short: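 One strain with a rad50 alteration (rad50EPP+) was compound-treated, its growth then compared to that of vehicle controls.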

[15] = NCI Yeast Anticancer Drug Screen. Data for the mgt1 strain (AID 153); conditions: S. cerevisiae mgt1 mutant growth inhibition, active compounds read high
In short: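 After exposure of the mgt1 yeast mutant to compound, growth was measured and reported as inhibition compared with vehicle controls.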

[16] = NCI Yeast Anticancer Drug Screen. Data for the rad50 strain (AID 155);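 further: 0% = growth of vehicle-only cultures of the same strain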; conditions: S. cerevisiae rad50 strain growth inhibition, active compounds read high
In short: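 Vehicle-treated cultures provide the reference for the growth inhibition reported for compound-exposed, repair-deficient yeast.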

[17] = at 5.0 µM (retest, dose inferred, filed as 0.5)
[18] = at 50.0 µM (retest, dose inferred, filed as 5.0)

Measured: growth inhibition

CN(C)Cc1cc(N=Nc2ccc(Cl)cc2)cc(CN(C)C)c1O
active: [3]; at 50.0 µM 95.2% | [5]; [18] 98% | [6]; [18] 73% | [6]; at 50.0 µM 91.2% | [7]; at 100.0 µM 80% | [9]; at 100.0 µM 95% | [10]; [18] 96% | [10]; at 50.0 µM 90.2%
inactive: [1]; at 100.0 µM 15% | [2]; at 1.2 µM 12% | [2]; at 3.7 µM 13% | [2]; at 11.0 µM 10% | [2]; at 33.0 µM 11% | [2]; at 100.0 µM 34% | [3]; [17] 1% | [3]; [18] 46% | [4]; at 1.2 µM 23% | [4]; at 3.7 µM 22% | [4]; at 11.0 µM 26% | [4]; at 33.0 µM 26% | [4]; at 100.0 µM 18% | [5]; [17] 39% | [5]; at 50.0 µM 44% | [6]; at 1.2 µM 4% | [6]; at 3.7 µM 2% | [6]; [17] 12% | [6]; at 11.0 µM 2% | [6]; at 33.0 µM 5% | [6]; at 100.0 µM 3% | [7]; at 1.2 µM 5% | [7]; at 3.7 µM 5% | [7]; at 11.0 µM 8% | [7]; at 33.0 µM 15% | [8]; at 1.2 µM 14% | [8]; at 3.7 µM 12% | [8]; at 11.0 µM 12% | [8]; at 33.0 µM 10% | [8]; at 100.0 µM 18% | [9]; at 1.2 µM 4% | [9]; at 3.7 µM 8% | [9]; at 11.0 µM 15% | [9]; at 33.0 µM 26% | [10]; [17] 4% | [11]; at 1.2 µM 7% | [11]; at 3.7 µM 8% | [11]; at 11.0 µM 25% | [11]; at 33.0 µM 15% | [11]; at 100.0 µM 34%

Cc1ccc(S(=O)(=O)NC(=O)NC2=NC(C)(C)N(c3ccc(Cl)c(Cl)c3)C(N)=N2)cc1
active: [5]; at 50.0 µM 79.4%
inactive: [12]; at 1.2 µM -2% | [12]; at 3.7 µM -2% | [12]; at 11.0 µM -1% | [12]; at 33.0 µM -3% | [12]; at 100.0 µM -3% | [13]; at 1.2 µM -2% | [13]; at 3.7 µM 1% | [13]; at 11.0 µM -1% | [13]; at 33.0 µM -1% | [13]; at 100.0 µM -3% | [14]; at 1.2 µM -2% | [14]; at 3.7 µM -3% | [14]; at 11.0 µM -1% | [14]; at 33.0 µM -2% | [14]; at 100.0 µM 4% | [15]; at 1.2 µM 0% | [15]; at 3.7 µM -1% | [15]; at 11.0 µM -4% | [15]; at 33.0 µM 1% | [15]; at 100.0 µM -5% | [16]; at 1.2 µM -2% | [16]; at 3.7 µM -4% | [16]; [17] 7% | [16]; at 11.0 µM -5% | [16]; at 33.0 µM -3% | [16]; [18] 1% | [16]; at 50.0 µM -1.3% | [16]; at 100.0 µM -4% | [2]; at 1.2 µM -1% | [2]; at 3.7 µM 0% | [2]; at 11.0 µM 1% | [2]; at 33.0 µM 1% | [2]; at 100.0 µM 0% | [3]; [17] 6% | [3]; [18] -6% | [3]; at 50.0 µM 4.25% | [4]; at 1.2 µM -9% | [4]; at 3.7 µM -5% | [4]; at 11.0 µM -5% | [4]; at 33.0 µM -1% | [4]; at 100.0 µM -11% | [5]; [17] 1% | [5]; [18] 1% | [6]; at 1.2 µM -2% | [6]; at 3.7 µM -7% | [6]; [17] 1% | [6]; at 11.0 µM -6% | [6]; at 33.0 µM -8% | [6]; [18] -1% | [6]; at 50.0 µM -23.9% | [6]; at 100.0 µM -5% | [7]; at 1.2 µM -3% | [7]; at 3.7 µM -4% | [7]; at 11.0 µM -3% | [7]; at 33.0 µM -4% | [7]; at 100.0 µM -3% | [8]; at 1.2 µM -1% | [8]; at 3.7 µM 0% | [8]; at 11.0 µM -1% | [8]; at 33.0 µM 1% | [8]; at 100.0 µM -3% | [9]; at 1.2 µM -1% | [9]; at 3.7 µM -2% | [9]; at 11.0 µM -1% | [9]; at 33.0 µM -2% | [9]; at 100.0 µM -2% | [10]; [17] 0% | [10]; [18] 47% | [10]; at 50.0 µM 2.35% | [11]; at 1.2 µM -1% | [11]; at 3.7 µM 2% | [11]; at 11.0 µM 4% | [11]; at 33.0 µM 1% | [11]; at 100.0 µM -1%

O=C1C=CC(=O)c2c(O)c(Nc3ccc(OC(F)(F)F)cc3)c(Cl)c(O)c21
active: [12]; at 100.0 µM 81% | [13]; at 100.0 µM 94% | [14]; at 33.0 µM 70% | [14]; at 100.0 µM 93% | [15]; at 100.0 µM 94% | [16]; at 100.0 µM 89% | [1]; at 33.0 µM 78% | [1]; [18] 79% | [1]; at 100.0 µM 94% | [3]; at 50.0 µM 73% | [4]; at 100.0 µM 83% | [6]; at 50.0 µM 82.2% | [6]; at 100.0 µM 91% | [7]; at 100.0 µM 93% | [8]; at 100.0 µM 87% | [9]; at 100.0 µM 96% | [10]; [18] 76% | [11]; at 100.0 µM 92%
inactive: [12]; at 1.2 µM 9% | [12]; at 3.7 µM 12% | [12]; at 11.0 µM 17% | [12]; at 33.0 µM 32% | [13]; at 1.2 µM 23% | [13]; at 3.7 µM 22% | [13]; at 11.0 µM 26% | [13]; at 33.0 µM 50% | [14]; at 1.2 µM 2% | [14]; at 3.7 µM 8% | [14]; at 11.0 µM 21% | [15]; at 1.2 µM 9% | [15]; at 3.7 µM 16% | [15]; at 11.0 µM 16% | [15]; at 33.0 µM 50% | [16]; at 1.2 µM -16% | [16]; at 3.7 µM -15% | [16]; [17] 4% | [16]; at 11.0 µM 4% | [16]; at 33.0 µM 67% | [16]; [18] 46% | [16]; at 50.0 µM 42% | [1]; at 1.2 µM -7% | [1]; at 3.7 µM -3% | [1]; [17] 9% | [1]; at 11.0 µM 8% | [1]; at 50.0 µM 46.8% | [3]; [17] 35% | [3]; [18] 49% | [4]; at 1.2 µM -8% | [4]; at 3.7 µM 0% | [4]; at 11.0 µM -5% | [4]; at 33.0 µM 12% | [5]; [17] 19% | [5]; [18] 32% | [5]; at 50.0 µM 37.9% | [6]; at 1.2 µM -17% | [6]; at 3.7 µM -8% | [6]; [17] 26% | [6]; at 11.0 µM 1% | [6]; at 33.0 µM 48% | [6]; [18] 65% | [7]; at 1.2 µM -5% | [7]; at 3.7 µM -6% | [7]; at 11.0 µM -6% | [7]; at 33.0 µM 21% | [8]; at 1.2 µM 0% | [8]; at 3.7 µM 6% | [8]; at 11.0 µM 13% | [8]; at 33.0 µM 37% | [9]; at 1.2 µM 34% | [9]; at 3.7 µM 32% | [9]; at 11.0 µM 58% | [9]; at 33.0 µM 62% | [10]; [17] 13% | [10]; at 50.0 µM 68.7% | [11]; at 1.2 µM -2% | [11]; at 3.7 µM -2% | [11]; at 11.0 µM 4% | [11]; at 33.0 µM 45%
